Assay results from PubChem BioAssay AID1159580 (chemical genetic matrix, 2015).
Where “and” joins values, the source holds several entries; their conditions need not be identical. Identical values can stand only once. Screen size: about 5,500 compounds; about 2,000 (36%) were called active. Roughly 18% stayed inconclusive and do not appear here. No stated cut-off is given here; in the data, active means normalized growth mostly below about 0.91 (no sharp cut-off); inconclusive means no clear call, values can overlap the other calls; inactive means mostly above about 0.92. The list shows a part of the results.

Assay: chemical genetic growth profiling, strain panel (AID 1159580);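 further: tested at 20 µM; growth read once vehicle control cultures reached saturation at 30 °C; 1 = growth at the plate median or of vehicle wells; lower values mean less growth of the strain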
Conditions: S. cerevisiae deletion strains, growth OD

Measured: normalized growth

CCOc1nc2cccc(C(=O)OC(C)OC(=O)OC3CCCCC3)c2n1Cc1ccc(-c2ccccc2-c2nn[nH]n2)cc1 (configuration not stated)
active: locus YDR137W, strain rgp1, hits give low values 0.824
inactive: locus YAL013W, strain DEP1, hits give low values 1 | locus YAL021C, strain ccr4, hits give low values 1 | locus YAL026C, strain drs2, hits give low values 1.03 | locus YAL030W, strain snc1, hits give low values 1.02 | locus YBL061C, strain skt5, hits give low values 1.01 | locus YBR009C, strain hhf1, hits give low values 0.998 | locus YBR021W, strain FUR4, hits give low values 1.03 | locus YBR023C, strain chs3, hits give low values 1.03 | locus YBR171W, strain sec66, hits give low values 1.05 | locus YBR229C, strain ROT2, hits give low values 0.996 | locus YBR231C, strain swc5, hits give low values 1.01 | locus YBR279W, strain paf1, hits give low values 1.02 | locus YCL011C, strain gbp2, hits give low values 1.02 | locus YCL016C, strain dcc1, hits give low values 1.01 | locus YCL029C, strain bik1, hits give low values 1.01 | locus YCL061C, strain MRC1, hits give low values 1.02 | locus YCL069W, strain vba3, hits give low values 1.05 | locus YCR088W, strain abp1, hits give low values 1.03 | locus YDL005C, strain med2, hits give low values 1.03 | locus YDL035C, strain GPR1, hits give low values 0.977 | locus YDL040C, strain nat1, hits give low values 1.02 | locus YDL074C, strain BRE1, hits give low values 0.96 | locus YDL101C, strain DUN1, hits give low values 0.998 | locus YDL134C, strain PPH21, hits give low values 1.01 | locus YDL185W, strain tfp1, hits give low values 0.999 | locus YDL192W, strain arf1, hits give low values 1 | locus YDR001C, strain nth1, hits give low values 1.03 | locus YDR069C, strain doa4, hits give low values 1.04 | locus YDR101C, strain arx1, hits give low values 1 | locus YDR150W, strain NUM1, hits give low values 1.01 | locus YDR159W, strain sac3, hits give low values 1 | locus YDR162C, strain NBP2, hits give low values 0.983 | locus YDR195W, strain ref2 0.994 | locus YDR297W, strain sur2, hits give low values 0.994 | locus YDR318W, strain mcm21, hits give low values 0.995 | locus YDR334W, strain swr1, hits give low values 1.03 | locus YDR335W, strain msn5, hits give low values 1.03 | locus YDR388W, hits give low values 1 | locus YDR392W, strain spt3, hits give low values 0.996 | locus YDR502C, strain sam2, hits give low values 0.997 | locus YEL003W, strain gim4, hits give low values 1.03 | locus YEL037C, strain rad23, hits give low values 1.02 | locus YEL061C, strain CIN8 (second series), hits give low values 1.02 | locus YEL061C, strain CIN8, hits give low values 1 | locus YER015W, strain faa2, hits give low values 1.02 | locus YER016W, strain bim1, hits give low values 1.02 | locus YER110C, hits give low values 0.997 | locus YER111C, strain swi4, hits give low values 1.04 | locus YER155C, strain BEM2 (second series), hits give low values 1.07 | locus YER155C, strain BEM2, hits give low values 1.01 | locus YER167W, strain BCK2, hits give low values 0.986 | locus YFR010W, strain ubp6, hits give low values 1.04 | locus YGL078C, strain dbp3, hits give low values 1.01 | locus YGL086W, strain mad1, hits give low values 0.997 | locus YGL167C, strain pmr1, hits give low values 1.03 | locus YGL173C, strain kem1, hits give low values 1.03 | locus YGL227W, strain vid30, hits give low values 1.02 | locus YGL240W, strain doc1, hits give low values 1.02 | locus YGL248W, strain PDE1, hits give low values 1.01 | locus YGL253W, strain hxk2, hits give low values 1.04 | locus YGR078C, strain PAC10, hits give low values 0.988 | locus YGR135W, strain pre9, hits give low values 1 | locus YGR229C, strain SMI1, hits give low values 0.851 | locus YGR252W, strain gcn5, hits give low values 0.972 | locus YHR013C, strain ard1, hits give low values 1.03 | locus YHR027C, strain rpn1, hits give low values 1.01 | locus YHR030C, strain SLT2, hits give low values 0.996 and 0.96 | locus YHR079C, strain IRE1 (second series), hits give low values 0.996 | locus YHR079C, strain IRE1, hits give low values 0.957 | locus YHR094C, strain hxt1, hits give low values 0.995 | locus YHR129C, strain ARP1, hits give low values 1.01 | locus YHR142W, strain chs7, hits give low values 1.04 | locus YHR200W, strain rpn10, hits give low values 0.998 | locus YIL066C, strain RNR3, hits give low values 1.01 | locus YIL073C, strain SPO22, hits give low values 1.07 | locus YIL125W, strain kgd1, hits give low values 0.989 | locus YIR030C, strain dcg1, hits give low values 0.996 | locus YJL092W, strain hpr5, hits give low values 1.03 | locus YJL095W, strain BCK1 (second series), hits give low values 1.01 | locus YJL095W, strain BCK1, hits give low values 0.8 and 1.01 | locus YJL115W, strain asf1, hits give low values 1.04 | locus YJL129C, strain trk1, hits give low values 1.04 | locus YJL134W, strain LCB3, hits give low values 1.01 | locus YJL154C, strain vps35, hits give low values 1.03 | locus YJL164C, strain tpk1, hits give low values 1.01 | locus YJL166W, strain qcr8, hits give low values 1.01 | locus YJL168C, strain set2, hits give low values 0.994 | locus YJL187C, strain SWE1 (second series), hits give low values 0.997 | locus YJL187C, strain SWE1, hits give low values 1.01 | locus YJR043C, strain POL32, hits give low values 0.996 | locus YJR066W, strain TOR1, hits give low values 0.93
